Shown are actives, neighbours in structure and some others; about 22% of the full set was active somewhere.
LmPK inhibitor – LmPK (Leishmania mexicana) enzyme inhibition. Q27686. Potency, µM (series often up to 57.5 µM), without a hit: at the top dose activity change, negative = inhibition, most hits filed as inhibitors. 0.37% of 290,000 active. purified LmPK, Kinase-Glo ATP luminescence, 1 h; note: potency is the fitted concentration of half-maximal effect; % is set by controls: 0 for no effect and ±100 for the full control effect
Target sequence (Q27686 whole entry, looked up): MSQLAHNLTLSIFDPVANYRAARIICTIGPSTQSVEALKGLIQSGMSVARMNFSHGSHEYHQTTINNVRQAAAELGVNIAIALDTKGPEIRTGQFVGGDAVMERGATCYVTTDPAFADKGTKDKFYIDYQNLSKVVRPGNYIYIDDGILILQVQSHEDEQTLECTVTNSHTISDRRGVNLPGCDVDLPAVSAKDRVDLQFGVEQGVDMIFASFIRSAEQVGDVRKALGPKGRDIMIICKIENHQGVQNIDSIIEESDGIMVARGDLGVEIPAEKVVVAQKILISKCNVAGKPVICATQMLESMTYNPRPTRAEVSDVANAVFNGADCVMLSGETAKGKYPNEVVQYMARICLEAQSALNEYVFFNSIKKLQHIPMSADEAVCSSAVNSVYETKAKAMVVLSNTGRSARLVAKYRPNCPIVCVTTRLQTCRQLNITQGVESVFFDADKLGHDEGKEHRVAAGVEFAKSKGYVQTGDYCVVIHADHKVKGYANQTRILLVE
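Kinase-Glo luminescence read after 1 h RT reaction of 0.1 nM LmPK with 0.5 mM PEP and 0.1 mM ADP. Activity scaled between uninhibited and enzyme-free controls.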
Shiga inhibitor – blocks Shiga toxin action in Vero cells; Vero cells, Shiga toxin protein synthesis inhibition reporter; 9.2% of 290,000 active; inhibition, % at 38.7 µM; in the data active = inhibition mostly above about 28%, no sharp cut-off; inactive = mostly below about 43%; note: 0% is about no effect
Pf growth 96h – P. falciparum growth inhibition at 96 hours; P. falciparum luciferase reporter growth, 96 h; Potency, µM (titrated, usually from 28.7 µM), without a hit: at the highest dose activity change, negative = inhibition, hits mostly inhibitors; 6.9% of 320,000 active; AID 504834; note: potency is the fitted concentration of half-maximal effect; % is set by controls: 0 for no effect and ±100 for the full control effect
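P. falciparum expressing integrated firefly luciferase, in erythrocytes at 2% hematocrit, 0.05% parasitemia, incubated with compounds 96 h at 37 C, 5% CO2. Growth inhibition read as loss of luminescence; two-generation exposure targets delayed-death apicoplast inhibitors.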
Pf growth 48h – P. falciparum growth inhibition at 48 hours (one generation); P. falciparum luciferase growth in erythrocytes, 48 h; Potency, µM (top dose mostly 28.7 µM), without a hit: at the top dose activity change, negative = inhibition, actives largely listed as inhibitors; 5.9% of 310,000 active; note: potency is the fitted concentration of half-maximal effect; % is set by controls: 0 for no effect and ±100 for the full control effect
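In quantitative HTS format, infected erythrocytes bearing luciferase-reporter parasites were treated for a single generation at 37 C. Luminescence after adding detection reagent served as the growth measure.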
Cycloheximide cs – counter-screen hit for Shiga toxin inhibitors, cycloheximide; cell reporter, cycloheximide protein synthesis inhibition counterscreen; max response, %; 12% of 300,000 active; AID 2314; in the data active = max response mostly above about 13%, no sharp cut-off; inactive = mostly below about 14%; note: read at 38.3 µM for the half of the compounds with a filed dose; 0% is about no effect
Starred values were filed as active, the others as inactive; i = inactive; ? = inconclusive; / = not tested or not shown; [ ] = dose if it differs, or a comment. Unless noted, calls come from the whole dose curve; as a rule, active = well fitted inhibition curve with a large enough effect; inconclusive = small, poorly fitted or top-dose-only effect, or another doubt; inactive = no such curve, though single readings can be large or run the other way.

SMILES | LmPK inhibitor | Shiga inhibitor | Pf growth 96h | Pf growth 48h | Cycloheximide cs
Cc1ccc(C2CCN(C(=O)Nc3ccc(F)cc3)C2)cc1 (stereo not drawn) | 0% | 89* | ? | 170% | 19*
CC(=O)Nc1ccc(Cl)c(-c2nc3ncccc3o2)c1 | -7% | -8 | 31% | / | 3
Cc1nc2nc(-c3ccc(F)cc3)cn2nc1C | ? | 31 | 66% | 33% | 32*
COC(=O)c1cc(NC(=O)COC(=O)C2CCC2)cc(C(=O)OC)c1 | / | / | 31% | 1% | /
CCCn1nc(C(=O)NCc2ccc3c(c2)OCO3)c2ccccc2c1=O | -4% | -2 | 65% | 453% | 1
Cc1cc(C)cc(OCC(=O)N(Cc2ccccc2)C2CCS(=O)(=O)C2)c1 (stereo not drawn) | -4% | -15 | 7% | 4% | -8
CC(C)OCCCNc1ncc2c(n1)CC(c1cccs1)CC2=O (stereo not drawn) | -8% | 23 | 13µM* | ? | 10
Cc1ccc(C(C)C)c(OCC(=O)NN=C(CCl)CCl)c1 | 3% | 17 | 0% | -27% | 8
CC(=O)N1N=C(c2cccc(Cl)c2)OC1c1ccc(C(C)C)cc1 (stereo not drawn) | 4% | 31 | 1% | / | 23*
O=C(NNS(=O)(=O)c1ccccc1)c1ccc([N+](=O)[O-])cc1 | -5% | -15 | 15µM* | 18% | 0
Cc1ccnc(NC(=O)CNC(=O)c2ccccc2Br)c1 | -16% | 54* | 53% | 46% | 52*
CC(=O)Nc1cccc(-c2nc3ccccc3s2)c1 | -9% | 98* | ? | 118% | 36*
CCOc1ccc(N2C=Nc3ccc(OCC)cc3C2)cc1 | -6% | 48* | ? | ? | 14*
C/C(=N\NC(=O)c1ccc(Cl)cc1)c1ccc(N2CCOCC2)cc1 | -1% | 20 | -4% | -3% | 25*
Cc1cccc(NC(=S)NC(=O)/C=C/c2ccco2)n1 | -3% | 121* | -13% | / | 48*
COc1ccccc1Oc1nc(C)c(C(C)=O)cc1C#N | -9% | 24 | 0% | 0% | 3
CCC(=O)Nc1cc(C(=O)O)ccc1Sc1ccc(Cl)cc1 | 0% | 29 | 49% | -14% | 8
Oc1ccc(-c2nc3ccccc3nc2-c2ccccc2)cc1 | 5% | -11 | 0% | ? | -2
CCN(C(=O)COC(=O)c1cccc(S(=O)(=O)NCc2ccccc2)c1)c1ccccc1 | / | / | 18% | -10% | /
COc1ccc2ccccc2c1CN1CCN(C(=O)c2ccco2)CC1 | 7% | -11 | 11% | 6.6µM* | -3
CCN1CCN(C(=O)c2ccc(CS(=O)(=O)Cc3ccccc3C)o2)CC1 | 1% | -2 | ? | 31% | 6
O=C(COc1ccc(Cl)cc1[N+](=O)[O-])N1CCCCCC1 | 0% | 18 | ? | -2% | 11
COC(=O)C(C(=O)OC)c1ccc(NC(=O)c2cccc(Cl)c2)cc1 | 1% | 3 | 88% | 55% | -1
CCCc1ccc(-c2cc(C(=O)NN3CCOCC3)c3ccccc3n2)cc1 | -7% | 54 | 257% | 89% | 20*
CCCCC(=O)OCC(=O)Nc1ccc(C)c(F)c1 | 8% | 15 | 24% | 34% | 2
SMILES | LmPK inhibitor | Shiga inhibitor | Pf growth 96h | Pf growth 48h | Cycloheximide cs
O=[N+]([O-])c1ccc(/C=N/NS(=O)(=O)c2ccc(Cl)cc2)o1 | 0% | 6 | 0% | 17% | 6
CC1C(c2ccccc2)N(C)C(c2ccccc2)C(C)C1(O)C#Cc1ccccc1 (stereo not drawn) | 8% | -5 | -15% | 9.3µM* | 6
COc1ccc(F)cc1C(=O)C1CCCN(Cc2ccc(Sc3nncn3C)o2)C1 (stereo not drawn) | 6% | 27 | ? | -7% | -5
CC(/C=N\NC(=O)c1cc(C)oc1C)=C\c1ccccc1 | -9% | 19 | -20% | 0% | 22*
O=C(CN1CCC(n2cnc3cc(F)ccc32)CC1)Nc1ccccc1Br | 4% | -10 | 8% | ? | -4
CN(c1cccc(NC(=O)CN(c2ccc(C34CC5CC(CC(C5)C3)C4)cc2)S(C)(=O)=O)c1)S(C)(=O)=O | 4% | 2 | 17µM* | ? | -1
